Reference: publication PMC5540273 (PLoS ONE, 2017)

Each compound was assayed on T1, DRAK1.
T1 construct: gene STK17A
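Further: kd values determined as follow-up on hits from a single-replicate KINOMEscan panel screen.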

| SMILES | Kd [nM] |
| --- | --- |
| CC(C)(C)c1ccc(-n2cnc3c(N)ncnc32)cc1 [SKF-97263] | 450 |
| C[C@H]1CC[C@@H](C(=O)Nc2ccccc2)CN1c1cc(-c2ccc3c(N)n[nH]c3c2)nc(N)n1 [GSK2283293] | 11 |
| Nc1nc(-c2ccc3c(N)n[nH]c3c2)cc(N2CCCCC2)n1 [GSK2228768] | 110 |
| CC(C)(C)OC(=O)NC1CCCN(c2cc(-c3ccc4c(N)n[nH]c4c3)nc(N)n2)C1 (stereo not drawn) [GSK2286096] | 130 |
| Fc1cccc(COc2ccc(Nc3ncnc4nn5ccccc5c34)cc2Cl)c1 [GW689066] | > 10000 |

Each compound was assayed on DYRK1B.

| SMILES | Kd [µM] |
| --- | --- |
| Cc1cc(N2CCC(NS(=O)(=O)c3ccc(F)cc3)CC2)nc(Nc2cccc(C#N)c2)n1.O=C(O)C(F)(F)F [GSK1653537] | 2.8 |
| Nc1n[nH]c2nnc(-c3ccccc3)cc12 [SB-517389] | 7 |
| COc1ccc(Nc2nccc(N3CCC(NC(=O)c4cccc(NC(C)=O)c4)C3)n2)cc1 (stereo not drawn) [GSK1379732] | > 10 |
| CC(C)(C)OC(=O)NC1CCCN(c2cc(-c3ccc4c(N)n[nH]c4c3)nc(N)n2)C1 (stereo not drawn) [GSK2286096] | > 10 |
